This is a sample that favours compounds with a hit; in the whole collection about 8% have one here.
KB-V1 MDR tox – kills drug-selected multidrug resistant KB-V1 cells; KB-V1 MDR cells viability, CellTiter-Glo, 72 h; AID 1347076; Potency, µM (doses to about 46.1 µM), usual class: cytotoxic; 3.4% of 400,000 active; further: on the % scale 0 is the no-effect control and ±100 the full control effect; nearly all actives have a fitted effect of over 60% in size
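Cells of the MDR subline KB-V1 are plated, dosed with compound at multiple concentrations, and incubated 72 h at 37 degrees C; CellTiter-Glo is then added and luminescence read after 10 min.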
MCF10A rerep – DNA re-replication induction in MCF 10a cells | 2.9% of 350,000 active | Potency, µM (doses to about 46.1 µM), for inactives: at the highest dose activity, positive = re-replication, most hits filed as activators | MCF 10A DNA re-replication, Hoechst nuclear intensity, 48 h; further: % of control where 0% means no effect; nearly all actives have a fitted effect of over 50% in size
KB-3-1 tox – kills parental KB-3-1 adenocarcinoma cells | KB-3-1 viability, CellTiter-Glo ATP luminescence, 72 h | Potency, µM (series often up to 46.1 µM), hits mostly cytotoxic | 1.4% of 400,000 active | AID 1347075; further: on the % scale 0 is the no-effect control and ±100 the full control effect; nearly all actives have a fitted effect of over 60% in size
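Parental KB-3-1 viability, qHTS format: 72 h compound exposure, 37 °C; CellTiter-Glo; media-only wells and DMSO plates as controls; concentration-effect fits on corrected data.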
HT1080 IDH1KD tx – kills HT-1080 cells with IDH1 knockdown; 2% of 360,000 active; HT-1080 IDH1 knockdown viability, ATP luminescence, 48 h; Potency, µM (titrated, usually from 46.1 µM), without a hit: top-dose activity, negative = toxicity, actives largely listed as cytotoxic;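 further: 0% = DMSO wells and -100% = cell-free medium wells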
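Viability of IDH1-knockdown HT-1080 fibrosarcoma cells was assessed by CellTiter-Glo after 48 h at 37 °C with titrated compound; concentration-effect curves were classified by fit quality and response size.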
SW480 rerep – induces DNA re-replication in SW480 colon adenocarcinoma cells | 1.8% of 340,000 active | Potency, µM (series often up to 46.1 µM), without a hit: top-dose re-replication activation, hits mostly activators | SW480 DNA re-replication, Hoechst DNA content imaging, 48 h; further: % of control where 0% means no effect; nearly all actives have a fitted effect of over 55% in size
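First, 250 cells per well were seeded. Next, compound or vehicle (23 nL) was pinned in, plates sat 48 hr at 37 C. Finally Hoechst was added for 40 min before fluorescence scanning.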
HT1080NT lethal – kills 2HG-producing HT-1080-NT fibrosarcoma cells. HT-1080-NT fibrosarcoma viability, CellTiter-Glo ATP luminescence, 48 h. Potency, µM (highest dose often 46.1 µM), inactives show at the highest dose activity, negative = less viability, hits mostly cytotoxic. 1.6% of 360,000 active. AID 686970;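 further: NT is the 2HG producing partner of a matched IDH1 knockdown line; 0% = DMSO-treated cells and -100% = media-only wells without cells; nearly all actives have a fitted effect of over 55% in size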
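HT-1080-NT fibrosarcoma cells (2HG-overproducing), 750 cells/well in RPMI with 5% FBS, dosed after 2 h and incubated 48 h at 37C. CellTiter-Glo luminescence normalized to DMSO and no-cell wells; concentration-response curves fitted and classed.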
An asterisk follows results filed as active; [ ] = remark or other dose. The call rests on the fitted dose curve; in most records, active means well fitted curve in the direction sought with a large enough effect; inconclusive means small, poorly fitted or top-dose-only effect, or another doubt; inactive means no such curve, though single readings can be large; an effect the other way counts as inactive or inconclusive. Potency means the concentration at half of the fitted maximal effect.

Cc1c(C(=O)N2CCN(Cc3ccccc3)CC2)sc2ncnc(N3CCOCC3)c12 was read as KB-V1 MDR tox 18.4µM*, MCF10A rerep 8.5%, KB-3-1 tox inactive, HT1080 IDH1KD tx -0.7%, SW480 rerep -0.2% and HT1080NT lethal 0.3%.
`CCCCCn1c(=N)c(S(=O)(=O)c2ccccc2)cc2c(=O)n3cccc(C)c3nc21` gave KB-V1 MDR tox inactive and KB-3-1 tox inactive.
`S=C1NCCN1CC1CCN(CCC23CC4CC(CC(C4)C2)C3)CC1` gave KB-V1 MDR tox inactive, MCF10A rerep inconclusive, KB-3-1 tox inactive, HT1080 IDH1KD tx -2.2%, SW480 rerep 12.2% and HT1080NT lethal -1.6%.
`C/C(=N\NC(=O)c1ccccc1C)c1ccc(NC(=O)c2cccs2)cc1` gave KB-V1 MDR tox 5.8µM*, MCF10A rerep -0.8%, KB-3-1 tox inactive, HT1080 IDH1KD tx -29.9%, SW480 rerep inconclusive and HT1080NT lethal -2.8%.
Screening OCc1cnc(SCc2cccc(F)c2)n1Cc1ccc(F)cc1 returned KB-V1 MDR tox inactive and KB-3-1 tox inactive.
For COc1cc(/C=N/NS(=O)(=O)c2ccc(C)cc2)ccc1OCc1ccc(C(=O)O)cc1 the results were KB-V1 MDR tox inactive, MCF10A rerep -3.0%, KB-3-1 tox inactive, HT1080 IDH1KD tx 4.6%, SW480 rerep -0.2% and HT1080NT lethal -2.9%.
`C/C=C/c1ccc(OCC(O)CNCCc2ccc(OC)cc2)c(OC)c1` (stereo not given) gave KB-V1 MDR tox inactive, MCF10A rerep 20.4%, KB-3-1 tox inactive, HT1080 IDH1KD tx -16.5%, SW480 rerep inconclusive and HT1080NT lethal -11.9%.
For CN(C)S(=O)(=O)c1ccc(C(=O)Nc2c(C(=O)Nc3ccc(F)cc3)oc3ccccc23)cc1 the results were KB-V1 MDR tox inactive and KB-3-1 tox inactive.
COc1ccccc1N1CCN(C(=O)c2cccc(S(=O)(=O)N3c4ccccc4CC3C)c2)CC1 (stereo not given) was read as KB-V1 MDR tox 3.66µM*, MCF10A rerep inconclusive, KB-3-1 tox inactive, HT1080 IDH1KD tx inconclusive, SW480 rerep 20.7% and HT1080NT lethal inconclusive.
O=C(Nc1cccc(Cl)c1)c1cc(S(=O)(=O)NCCc2ccc(Cl)cc2)ccc1F was read as KB-V1 MDR tox inconclusive, MCF10A rerep 24.8%, KB-3-1 tox inactive, HT1080 IDH1KD tx 29.1µM*, SW480 rerep -24.9% and HT1080NT lethal inconclusive.
N=C1C=CC(=C(c2ccc(N)cc2)c2ccc(N)cc2)C=C1 was read as KB-V1 MDR tox inactive, MCF10A rerep inconclusive, KB-3-1 tox 3.66µM*, HT1080 IDH1KD tx 7.31µM*, SW480 rerep inconclusive and HT1080NT lethal 23.1µM*.
Screening COc1cc(C2CC(=O)Oc3c2c(=O)n(C)c2ccccc32)cc(OC)c1OC (stereo not given) returned KB-V1 MDR tox inactive, MCF10A rerep 6.3%, KB-3-1 tox inactive, HT1080 IDH1KD tx 7.6%, SW480 rerep -31.8% and HT1080NT lethal 3.5%.
Cc1cc(Cl)ccc1OCC(=O)Nc1cccc(-c2nc3ccccc3o2)c1 was read as KB-V1 MDR tox inactive and KB-3-1 tox inactive.
CC(C)C(NC(=O)c1ccccc1)C(=O)OCc1cc([N+](=O)[O-])cc2c1OCOC2 (stereo not given) was read as KB-V1 MDR tox inactive, MCF10A rerep 16.2%, KB-3-1 tox inactive, HT1080 IDH1KD tx -8.0%, SW480 rerep -11.8% and HT1080NT lethal -2.4%.
For CCc1n[nH]c(=S)n1/N=C/c1cccc2ccccc12 the results were KB-V1 MDR tox 5.8µM*, MCF10A rerep inconclusive, KB-3-1 tox 6.51µM*, HT1080 IDH1KD tx -6.3%, SW480 rerep -5.8%[9.22 µM] and HT1080NT lethal -4.3%.
`O=C(Nc1ccc(F)cc1F)c1cccc(C(=O)Nc2ccc(F)cc2F)n1` gave MCF10A rerep 6.51µM*, HT1080 IDH1KD tx 15.3%, SW480 rerep 16.4µM* and HT1080NT lethal 13.5%.
Screening N#Cc1ccc(COC(=O)CN2C(=O)NC3(CCCC3)C2=O)cc1 returned KB-V1 MDR tox inconclusive, MCF10A rerep -0.7%, KB-3-1 tox inactive, HT1080 IDH1KD tx 15.7%, SW480 rerep -0.5% and HT1080NT lethal -0.2%.
For Cc1ccc(CN2C3=NCCCN3c3ccccc32)cc1 the results were KB-V1 MDR tox inactive, MCF10A rerep -10.9%, KB-3-1 tox inconclusive, HT1080 IDH1KD tx -29.5%, SW480 rerep inconclusive and HT1080NT lethal -10.0%.
`O=[N+]([O-])c1nn(-c2ccccc2)n(O)c1=NC1CCN(Cc2ccccc2)CC1` gave KB-V1 MDR tox inconclusive, MCF10A rerep inconclusive, KB-3-1 tox inactive, HT1080 IDH1KD tx 0.7%, SW480 rerep 10.3µM* and HT1080NT lethal 1.8%.
`CCn1cc(C(=O)NCc2ccc(Cl)cc2)c(=O)c2cc(S(=O)(=O)N3CCc4ccccc4C3)ccc21` gave KB-V1 MDR tox inactive and KB-3-1 tox inactive.
Screening CCOC(=O)C1=C(c2cccc(Oc3ccccc3)c2)NC(=S)NC1C (stereo not given) returned KB-V1 MDR tox 16.4µM*, MCF10A rerep inconclusive, KB-3-1 tox inconclusive, HT1080 IDH1KD tx -8.1%[9.24 µM], SW480 rerep -2.0% and HT1080NT lethal inconclusive.
Screening O=C(Nc1cccc(C(F)(F)F)c1)Oc1ccc(Cl)c2cccnc12 returned KB-V1 MDR tox inactive, MCF10A rerep -1.0%, KB-3-1 tox inconclusive, HT1080 IDH1KD tx 14.6µM*, SW480 rerep inconclusive and HT1080NT lethal 16.4µM*.
CCN(CC)S(=O)(=O)c1ccc(OC)c(NC(=O)c2cccc(C)c2[N+](=O)[O-])c1 was read as KB-V1 MDR tox inactive, MCF10A rerep 22.7%, KB-3-1 tox inactive, HT1080 IDH1KD tx -0.3%, SW480 rerep 19.2% and HT1080NT lethal -7.9%.
For COc1ccc(/C=C2\C(=O)NC(=O)c3ccccc32)cc1OC the results were KB-V1 MDR tox inactive, MCF10A rerep inconclusive, KB-3-1 tox inactive, HT1080 IDH1KD tx 11.8%, SW480 rerep inconclusive and HT1080NT lethal 0.2%.
For O=c1c2sc(-c3ccccc3)cc2nc2n1CCCCC2 the results were KB-V1 MDR tox 11.6µM*, MCF10A rerep inconclusive, KB-3-1 tox inactive, HT1080 IDH1KD tx -3.5%, SW480 rerep -1.4% and HT1080NT lethal -0.2%.
CCOC(=O)c1oc2ccccc2c1NC(=O)Cc1cccs1 was read as KB-V1 MDR tox 14.6µM*, MCF10A rerep 3.6%, KB-3-1 tox inactive, HT1080 IDH1KD tx inconclusive, SW480 rerep -4.2% and HT1080NT lethal 0.8%.

Assay outcomes deposited in PubChem by National Center for Advancing Translational Sciences (NCATS).
